# Results taken from PubChem BioAssay AID1508600 (Functional Genomics Laboratory (NCATS/FGL), 2020).
# Out of some 53,000 sequences screened, about 3,700 (7%) were called active.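 How the source made its calls: active means gene knockdowns whose robust z-score for IL-1 alpha signal is at least 2 or at most -2, so actives lie on both sides; inactive means the rest.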 The full list was thinned out, with actives kept by preference.
# Assay: Components of the Cytosolic LPS Sensing Pathway: Gene Identification via Genome-wide siRNA Screen;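 further: robust z of the log signal after scaling to non-targeting control siRNA wells of the plate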
# Conditions: RAW264.7 macrophages, IL-1a HTRF, actives lie on both sides, screened at 100 nM (by protocol), cells primed 5 h with Pam3CSK4 first
# Procedure, shortened: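 Using IL-1a HTRF as read-out, the screen measured release from RAW264.7 cells after 48h siRNA knockdown (100 nM), 5 h Pam3CSK4 priming and 24 h cytosolic LipidA. Values were expressed relative to negative-control wells as robust z-scores.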
row,Sequence,z-score
1,GGACCAGAAACCGUGAUAATT against Immp2l,3.96 (active)
2,GGACAAUUACAUCCAGCCUTT against 2610528J11Rik,-2.11 (active)
3,GGCAGCAGUUAUUGUGGAUTT against Ly6a,0.693 (inactive)
4,GGUCAAAACAAAAGGAGGGTT against Ncf4,0.498 (inactive)
5,GGGAAACAUCUUCCUAUCCTT against Serpina12,-0.958 (inactive)
6,GGACUCACAGUUAAAAGUATT against Gtse1,1.2 (inactive)
7,GCUCCACACUACGUGUCAUTT against Olfr476,1.66 (inactive)
8,GGAGCAUCUAUGAUUACAATT against Iqcg,3.24 (active)
9,GGAGUUCACCAGCUACCAATT against Myoz3,-0.537 (inactive)
10,GCUGCACGAUGCAUGGUUUTT against Asic3,1.43 (inactive)
11,GGCCAUCUUGAAUUUUUUATT against 2410002F23Rik,0.0652 (inactive)
12,GGUCCCUUGAUGUCGAUUATT against Stt3b,-1.15 (inactive)
13,GCCUGUGGUAGGAUACUAUTT against Denr,-0.964 (inactive)
14,GCUUCAGGUCAGUCUCUUCTT against Olfr1042,0.969 (inactive)
15,GCUAUUCGUUUCUUAUAACTT against Slc19a3,0.83 (inactive)
16,GGGAUUUUAUCAUACAAACTT against Ppil4,0.774 (inactive)
17,GGUGGUUACCAUAGCUGGUTT against Arid2,1.67 (inactive)
18,GCUCUGCUAUCGUGAUCUGTT against Kctd13,1.68 (inactive)
19,GCAGUAGCGACGAAGGAUGTT against Rnf113a2,-2.12 (active)
20,GCGGAAGUCGGAUUUUAUCTT against Kif1c,3.01 (active)
21,GGAAAGAGGGAAACUAAUUTT against Abhd17a,-0.694 (inactive)
22,GGAGUUCCUCAAGAAUUUUTT against Arpc4,-1.39 (inactive)
23,AGUGAAACUAAACUGGAGUTT against 2610318N02Rik,1.41 (inactive)

row,Sequence,z-score
1,GGCCUGCGUUCAGAAGAGUTT against Wrn,3.46 (active)
2,GGAACUUCACUUUUAACACTT against Il33,-0.534 (inactive)
3,GGGCCAUCUCUCAAUUAUGTT against Gga2,1.93 (inactive)
4,GCCUUCCAGUCAGUGAAAUTT against Foxn1,-0.174 (inactive)
5,GGAAGUGAAGACCUUCUUCTT against St3gal4,-0.898 (inactive)
6,CCGAAGUUCACCCUAAAGGTT against Lmna,-0.485 (inactive)
7,GGAAUUCCAAUGUUACCAUTT against Meltf,3.35 (active)
8,CGUAGACUUAACCUACAAATT against Dync2h1,1.88 (inactive)
9,GCCUGACGAAGGUUUCUAUTT against Neo1,-0.114 (inactive)
10,GGAUCGUAGAACACCCUUCTT against Robo2,-0.00164 (inactive)
11,GGUGCUUAUACUUCUUUGUTT against Sgcz,-2.42 (active)
12,CCAAUUUCCUUUCAGACUGTT against Cxxc4,-1.2 (inactive)
13,GGACCACUACAUCAUAUACTT against Lcn4,-1.17 (inactive)
14,GGUAAAAUCACUUCAGAUCTT against Phb,2.23 (active)
15,GCACGGUAUCUCGAAGUCGTT against Spata18,-0.785 (inactive)
16,GCACUGUGAAUUUGUCAUUTT against Umps,1.22 (inactive)
17,GGAUACAUUGAGAAAGACUTT against Tor1aip2,2.43 (active)
18,CGAUGCUGUUCUUCAAUGUTT against Krt222,1.23 (inactive)
19,GCCUCAUCCCUAUAGUCCUTT against Spaca9,-0.257 (inactive)
20,GGACUUCAUGGGUCGCUUUTT against Gstm2,-0.185 (inactive)
21,GGUAUCUACACCAAACUUATT against Klk1b5,0.685 (inactive)
22,GGAAACCUAUGUCUCAAGATT against Mrps36,-0.332 (inactive)
23,GCAGCAUGGCAAAACCACATT against Zbtb12,-0.265 (inactive)

row,Sequence,z-score
1,GGGUCAAGGUAGUAGUACCTT against Tob1,0.275 (inactive)
2,GGGCAAAGCCUUCAACCCUTT against Insl6,-0.038 (inactive)
3,GCCAACCUGAAACCAUCUATT against Ptprg,0.0567 (inactive)
4,GGGUUUGAUCAACAGAGCCTT against Id1,-0.64 (inactive)
5,GGCUGUUCUCUAGAUGAAUTT against 1810065E05Rik,-1.54 (inactive)
6,GGCAAUAACUGCUUUAUCUTT against Olfr509,-0.68 (inactive)
7,CCUUAACAUGUUUCAUCUATT against Sap30,0.584 (inactive)
8,CCAAUAAAAGUGCACACCUTT against Actb,2 (active)
9,GCCACGAACAUGAUGUACATT against Slco3a1,0.229 (inactive)
10,GGAUAAUAGGAACAAUCUGTT against Sval1,0.207 (inactive)
11,CCGACGAUUCCUGAAGCUATT against Tada3,-0.275 (inactive)
12,GGAGUUUGUAGCUGACAUCTT against Dcaf15,-1.02 (inactive)
13,GUCAUCAAUCAAGUCUUGATT against Olfr1408,-0.0822 (inactive)
14,GGAGAACAUCAAGAACAAUTT against Ap2m1,2.08 (active)
15,GGAUUGCCCUGUUGUGGUGTT against Snx17,-0.227 (inactive)
16,CGGGUAUCAUCGAUUAUGGTT against Tnfaip6,-0.356 (inactive)
17,GGCAUUUAAAUCUGUGUGUTT against Slc39a6,-0.471 (inactive)
18,CCAUCAUUUAUGAAGACCCTT against Dcaf7,-1.44 (inactive)
19,CGGAUUCGUCUGUUUUCUGTT against Ddi2,1.97 (inactive)
20,GGAAACAUUGUCAUCAUGATT against Olfr1299,-0.787 (inactive)
21,CCGUAGCGAGACUUACAUCTT against Asic3,1.88 (inactive)
22,CCACAAGCAGUGCUCUUUCTT against Cyp3a13,-2.08 (active)
23,GGAGAAAGAGACGGACAACTT against Fgfr1,2.8 (active)
